Measured values from PubChem BioAssay AID651813 (National Center for Advancing Translational Sciences (NCATS), 2012).
Among all 2,100 compounds or so, about 1,100 (52%) were called active. About 27% were inconclusive and are not listed. Calls come from the whole dose curve; as a rule, active = well fitted inhibition curve with a large enough effect; inconclusive = small, poorly fitted or top-dose-only effect; inactive = no such curve, though single readings can be large or run the other way. So high a share suggests a set chosen from earlier hits. This is one part of the list.
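Note: hits raise yellow fluorescence by blocking Vif-driven A3G-eYFP degradation; nearly all actives have a fitted effect of over 70% in size.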
Potency is the fitted concentration of half-maximal effect.
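Throughout, for max response: max response given as percent of control signal.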

Each molecule was assayed against DNA dC->dU-editing enzyme APOBEC-3G (Homo sapiens) (UniProt Q9HC16) (assay: qHTS for inhibitors of Vif-A3G interactions: Cherry picks counterscreen). Details: HeLa A3G-eYFP + Vif (tagged APOBEC3G with the HIV-1 protein that degrades it), eYFP fluorescence, 24 h.
DNA dC->dU-editing enzyme APOBEC-3G (Homo sapiens), sequence (Q9HC16 whole entry, looked up): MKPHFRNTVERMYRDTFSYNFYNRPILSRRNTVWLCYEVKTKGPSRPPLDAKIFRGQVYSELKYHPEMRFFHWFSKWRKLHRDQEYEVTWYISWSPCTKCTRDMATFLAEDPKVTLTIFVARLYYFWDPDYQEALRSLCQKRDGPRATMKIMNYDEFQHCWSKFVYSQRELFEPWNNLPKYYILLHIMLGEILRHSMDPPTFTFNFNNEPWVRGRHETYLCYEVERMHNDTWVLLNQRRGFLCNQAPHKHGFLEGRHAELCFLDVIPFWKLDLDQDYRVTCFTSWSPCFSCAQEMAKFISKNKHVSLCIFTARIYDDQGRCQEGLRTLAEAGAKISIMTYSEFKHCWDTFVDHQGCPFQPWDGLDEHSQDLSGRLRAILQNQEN
Outline: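 Readout is eYFP fluorescence (488 nm excitation, 500-530 nm emission) measured on Acumen Explorer after 24 h compound exposure, several concentrations, at 37 deg C. Cells: HeLa stably co-expressing Vif and C-terminally eYFP-tagged A3G; MG132 positive control.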
In the case of `Cc1cc(-c2ccccc2)nc(N/N=C/c2ccccc2F)n1`, the max response is reported as -29.5% (inactive). With `COc1ccc2c(c1)N(C)/C(=C/c1cccc[n+]1C)S2` the Potency was 17.7 µM (active). In the case of `COc1cc(Cl)c(C)cc1NC(=O)CN1CCN(C(=O)C2CC2)CC1`, the max response is reported as -28.2% (inactive). With `CCc1ccc(/C=N/NC(=O)c2cc(-c3ccncc3)nc3ccccc23)s1` the Potency was 3.53 µM (active). `Nc1ccccc1/C=C/c1ccnc2ccccc12` was tested, and the Potency was 16.4 µM (active). `COc1ccc(OC)c(NC(=O)Cn2cnc3onc(-c4ccc(Cl)cc4)c3c2=O)c1` was tested, and the max response was 9.98% (inactive). `O=C(NCc1cccc(C(F)(F)F)c1)c1cccc2c1C(=O)c1ccc(N3CCC(Cc4ccccc4)CC3)cc1S2(=O)=O` was tested, and the Potency was 23.1 µM (active). In the case of `CCCn1c(SCC(=O)Nc2ccccc2OC)nnc1-c1ccco1`, the Potency is reported as 17.7 µM (active). In the case of `C/C(=N\Nc1nc(C)cc(-c2ccccc2)n1)c1ccc(F)cc1`, the max response is reported as -5.07% (inactive). In the case of `COc1ccc(C(=O)C[n+]2cccc3cc(Cl)ccc32)cc1`, the Potency is reported as 16.4 µM (active). `CC1C/C(=C/c2cccs2)C(=O)/C(=C/c2cccs2)C1` (centres undefined) was tested, and the max response was 14.5% (inactive). For `CCN(CC)c1nc2ccccc2nc1C(C#N)C(=O)NCCc1ccccc1` (centres undefined), the Potency was 13 µM (active). For `COc1cnc(-c2ccccn2)nc1Oc1ccc(F)cc1F`, the max response was -4.73% (inactive). With `CCOC(=O)c1c(NC(=O)CSc2nc3ccc(OC)cc3[nH]2)sc2c1CC(C)(C)NC2(C)C` the max response was -23% (inactive). With `CC1(C)CCN2CCC(C)(C)c3c(O)ccc1c32` the Potency was 5.59 µM (active). For `O=C(N/N=C/c1ccc2c(c1)OCO2)c1cc(-c2ccncc2)nc2ccccc12`, the Potency was 5.59 µM (active). `Nc1ncnc2c1ncn2[C@@H]1O[C@H](CNCc2ccc(OCc3ccccc3)cc2)[C@@H](O)[C@H]1O` was tested, and the Potency was 12.5 µM (active). `COc1cc2c(cc1OC)CN(C(=O)c1cc(=O)c3ccccc3o1)CC2` was tested, and the Potency was 15.8 µM (active). In the case of `O=C(N/N=C/c1ccc2c(c1)OCO2)c1cccc2ccccc12`, the Potency is reported as 9.94 µM (active). For `CCc1ccc(C2=NN(S(C)(=O)=O)C(c3cccs3)C2)cc1` (centres undefined), the Potency was 14 µM (active). In the case of `O=[N+]([O-])c1ccccc1SNc1ccccc1`, the max response is reported as -7.81% (inactive). With `COc1ccc(Nc2nc3cc(C)ccc3cc2C#N)c(OC)c1` the Potency was 1.58 µM (active). `O=C(NC1CC1)c1cccc2c1C(=O)c1ccc(N3CCC(Cc4ccccc4)CC3)cc1S2(=O)=O` was tested, and the Potency was 20.6 µM (active). With `CN1/C(=C\C=C2/SC(=S)N(CC(=O)O)C2=O)C(C)(C)c2ccccc21` the max response was 52.2% (inactive). In the case of `Cc1ccc(C(=O)NN(C)c2nc3ccccc3nc2C(F)(F)F)cc1`, the Potency is reported as 6.27 µM (active). `N#CC1=C(N)C(C#N)(C#N)[C@H](c2c(F)cccc2F)[C@H]2CC3(CC=C12)OCCO3` was tested, and the Potency was 16.4 µM (active). With `COc1cc(-c2nc3ccc(C)cn3c2NCc2ccccc2)ccc1SC1CCCCC1` the max response was 34.4% (inactive). `Cc1ccc(NC(=S)NC(=O)c2ccc(F)cc2)cc1S(=O)(=O)Nc1cccc(Cl)c1` was tested, and the max response was -21.2% (inactive). In the case of `COc1ccc(/C=C/c2ccnc3ccccc23)c(OC)c1`, the Potency is reported as 16.4 µM (active). `CN(C)c1ccc(/C=N/NC(=O)c2ccccc2Cl)cc1` was tested, and the Potency was 4.98 µM (active). For `Cc1cc(C)c(S(=O)(=O)Oc2ccccc2[N+](=O)[O-])c(C)c1`, the Potency was 3.53 µM (active). `CSc1cccc(NC(=O)c2cc3c(COC(C)=O)cnc(C)c3oc2=O)c1` was tested, and the max response was 2.84% (inactive). `COc1ccccc1N1CCN(C(=O)c2cc(=O)c3cc(C)cc(C)c3o2)CC1` was tested, and the Potency was 0.158 µM (active). In the case of `COc1cccc(N2CC(O)=C(c3nc4ccccc4s3)C2=N)c1`, the Potency is reported as 7.9 µM (active). With `O=[N+]([O-])c1ccccc1C1Nc2cccc3cccc(c23)N1` the max response was 7.07% (inactive). In the case of `CC1CCN(C(=O)C(C)Sc2nc(-c3ccccc3)cc(C(F)(F)F)n2)CC1` (centres undefined), the max response is reported as 2.38% (inactive). In the case of `CN(C)c1ccccc1-c1cc(NC=O)c2ncc(-c3cccc(C(F)(F)F)c3)n2c1`, the Potency is reported as 12.5 µM (active). In the case of `C(=Cc1c[nH]c2ccccc12)c1ccc2ccccc2n1`, the Potency is reported as 20.6 µM (active). With `N#C/C(=C/c1ccc(N2CCCCCC2)o1)c1ccc(Cl)cc1` the Potency was 2.91 µM (active). `C1=Cc2ccccc2/C1=C\c1cc2c3c(c1)CCCN3CCC2` was tested, and the Potency was 13 µM (active). `CCN(CC)c1ccc2cc(-c3nc(-c4ccc(Cl)cc4Cl)cs3)c(=O)oc2c1` was tested, and the max response was 34.3% (inactive). In the case of `CCN(CC)CCCNc1ccc2ncn3c4ccc(O)cc4c(=O)c1c23`, the Potency is reported as 23.1 µM (active). With `O=c1oc2c3c4c(cc2c(C(F)(F)F)c1CCN1CCOCC1)CCCN4CCC3` the Potency was 2.31 µM (active). With `O=S(=O)([N-]c1nc2ccccc2nc1-[n+]1ccc(-c2ccncc2)cc1)c1ccccc1` the max response was 5.45% (inactive). For `COc1cc(-c2noc(C)c2C#Cc2ccc(N)cc2)cc(OC)c1OC`, the Potency was 0.444 µM (active). For `COc1ccc(-n2nnnc2-c2ccccc2)cc1`, the Potency was 3.14 µM (active). With `Cc1ccc(S(=O)(=O)CCSc2nc(C)cc(C(F)(F)F)c2C#N)cc1` the Potency was 17.7 µM (active). `COc1ccccc1NC(=O)c1sc2ncn(CC(=O)Nc3ccccc3)c(=O)c2c1C` was tested, and the Potency was 18.4 µM (active). With `CCn1c(O)c(/C=N/N=C/c2ccc(OC)cc2)c2cc(C3=NNC(=O)CC3)ccc21` the Potency was 13 µM (active). In the case of `CN1C(=S)N(c2cccnc2)C(=O)/C1=C\c1ccc(N(C)C)cc1`, the Potency is reported as 11.2 µM (active). `COc1cc(OC)c(OC)cc1/C=C1\CC(C)C/C(=C\c2cc(OC)c(OC)cc2OC)C1=O` (centres undefined) was tested, and the Potency was 20.6 µM (active). `CC(=Nc1ccccc1)C1=C(O)C(Cc2ccccc2)NC1=O` (centres undefined) was tested, and the Potency was 0.396 µM (active). For `Clc1ccccc1C1CC(c2ccccc2)=Nc2ccccc2N1` (centres undefined), the max response was -7.91% (inactive). With `COc1ccc(-c2cc3ccccc3oc2=O)cc1NC(=S)NC(=O)c1ccc2c(c1)OCCO2` the max response was -2.77% (inactive). `CCN(CC)C(=O)Cn1c(=O)n(-c2ccccc2)c(=O)c2c3c(sc21)CCC3` was tested, and the max response was -20.5% (inactive). With `O=C(N/N=C/C=C/c1ccco1)c1ccncc1` the max response was 0.191% (inactive). `O=C(Nc1cc(Cl)cc2c1-c1ccc(Cl)cc1C2O)C(Cl)Cl` (centres undefined) was tested, and the max response was -14.6% (inactive). With `Cc1c(CCCl)c(Cl)n2c(nc3ccccc32)c1C#N` the Potency was 9.94 µM (active). With `Cc1cccc(N2CCN(C(=O)c3ccncc3)CC2)c1C` the Potency was 12.5 µM (active). In the case of `O=C(Cn1ncc(Cl)c(Cl)c1=O)N1CCN(S(=O)(=O)c2ccc3ccccc3c2)CC1`, the Potency is reported as 11.2 µM (active). In the case of `Cc1cccc(-n2c(N)c(-c3nc4ccccc4n3C)c3nc4ccccc4nc32)c1`, the max response is reported as -1.87% (inactive). For `Cn1c2ccccc2c2ccc3c(c21)C(=O)C=CC3=O`, the max response was 10.2% (inactive). For `Cc1ccc2nc(/C(C#N)=C\c3ccc(OC(=O)c4cccs4)cc3)[nH]c2c1`, the Potency was 11.2 µM (active). `CCOC(=O)CCc1ccc(NC(=O)/C=C/c2ccc([N+](=O)[O-])o2)cc1` was tested, and the Potency was 11.6 µM (active). For `CC(/C=N/NC(=O)c1cc(-c2ccc3ccccc3c2)n[nH]1)=C\c1ccco1`, the Potency was 14 µM (active). With `O=c1cc(-c2ccccc2)[nH]c2ccccc12` the Potency was 3.14 µM (active). For `COc1ccccc1N=C1NC(=O)/C(=C/c2ccc(N(C)C)cc2)S1`, the max response was 38.1% (inactive). With `CCCCCCCNc1ccc(/C=C/c2ccnc3ccccc23)cc1` the Potency was 11.6 µM (active). In the case of `O=C(NC1CCCCC1)c1cccc2c1C(=O)c1ccc(N3CCC(Cc4ccccc4)CC3)cc1S2(=O)=O`, the Potency is reported as 15.8 µM (active). `O=C(NC(=S)Nc1ccccc1N1CCCCC1)c1ccccc1` was tested, and the max response was 8.17% (inactive). With `CC(=O)Nc1ccc(-c2ccnc3c2CC(C(=O)NCc2cccc(Cl)c2)O3)cc1` (centres undefined) the Potency was 3.14 µM (active). For `CN(Cc1cnn(Cc2ccccc2)c1)C(=O)c1cccc(S(=O)(=O)N2CCOCC2)c1`, the Potency was 11.2 µM (active). `Cc1ccc(C(=O)NCCn2c(N)c(C#N)c3nc4ccccc4nc32)cc1` was tested, and the Potency was 23.1 µM (active). In the case of `CC(CC(=O)Nc1ccc2c(c1)c(=O)n(C)n2Cc1ccc(F)cc1)c1ccccc1` (centres undefined), the max response is reported as -26% (inactive). In the case of `COc1cc(/C=C2\SC(=S)N(NC(=O)c3ccccc3OC)C2=O)ccc1O`, the max response is reported as -17.8% (inactive). `CCS(=O)(=O)N1N=C(c2ccc(C)cc2)CC1c1cc2ccc(OC)cc2nc1Cl` (centres undefined) was tested, and the max response was -6.38% (inactive). With `N#CC(C#N)=C1C=C2C=C(N3CCOCC3)CCC2CC1` (centres undefined) the max response was 51.3% (inactive). With `CCOC(=O)c1cnc(-n2nc(C)cc2C)nc1NNc1cc(C)nc(-c2ccccc2)n1` the max response was 14.5% (inactive). For `CCOC(=O)C1C(=O)C=C(/C=C/c2ccc(N(C)C)cc2)CC1c1ccccc1` (centres undefined), the Potency was 4.61 µM (active). In the case of `Oc1ccc(C=NNC(=S)Nc2ccc(F)cc2)c(O)c1`, the max response is reported as -25.9% (inactive). `Cc1ccc2nc3c(cc(S(=O)(=O)c4ccccc4)c(=N)n3Cc3ccco3)c(=O)n2c1` was tested, and the max response was 17.8% (inactive). For `CN(C)S(=O)(=O)c1ccc2c(c1)/C(=C/c1cc3c([nH]1)CCCC3)C(=O)N2`, the Potency was 2.8 µM (active). `CSc1ccc(/C=N/NC(=O)c2ccccc2Cl)cc1` was tested, and the Potency was 12.5 µM (active). With `Cc1ccc(/C=N/NC(=O)c2nc3nc(C)cc(C)n3n2)cc1` the max response was -10.8% (inactive). `Cc1ccnc(N/C=C(\C#N)c2nc(-c3cccc(Br)c3)cs2)c1` was tested, and the Potency was 11.2 µM (active). `COC(=O)c1sc(N)c(C(=O)OC)c1COC(=O)c1c(C)noc1C` was tested, and the Potency was 4.98 µM (active). With `CCOC(=O)c1c(C)[nH]c(C(=O)N/N=C/c2cccc(OC)c2)c1C` the Potency was 15.8 µM (active). With `Cc1ccc(C)c(NC(=O)Cn2cc(S(=O)(=O)Cc3cccc(Cl)c3)c3ccccc32)c1` the Potency was 18.4 µM (active). `CC1=C/C(=C\C=C(C#N)C#N)N(C)c2ccccc21` was tested, and the Potency was 2.06 µM (active). With `CCC(=O)NC(c1ccc(OC)cc1)c1c(O)ccc2ccccc12` (centres undefined) the Potency was 9.94 µM (active). `Cc1cc(/C=C/c2ccnc3ccccc23)ccc1N` was tested, and the Potency was 18.4 µM (active). For `COc1cccc(OCc2nc3ncc(Br)cc3[nH]2)c1`, the Potency was 3.14 µM (active). `Cc1cccc2cc3c(N)c(C(=O)N4CCCc5ccccc54)sc3nc12` was tested, and the Potency was 9.2 µM (active). With `CCOc1ccccc1C1NC(=O)c2ccccc2N1` (centres undefined) the Potency was 2.5 µM (active).
